From PubChem BioAssay AID1159580 (chemical genetic matrix, 2015)
Among all 5,500 compounds or so, about 2,000 (36%) were called active. Another 18% or so got no clear call; they are omitted. Cut-off read from the data, not from the text of the source: active = normalized growth mostly below about 0.91 (no sharp cut-off); inconclusive = no clear call, values can overlap the other calls; inactive = mostly above about 0.92. The list shows a part of the results.

Assay: chemical genetic growth profiling, strain panel (AID 1159580);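 note: tested at 20 µM; growth read once vehicle control cultures reached saturation at 30 °C; 1 = growth at the plate median or of vehicle wells; lower values mean less growth of the strain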
Details: S. cerevisiae deletion strains, growth OD

Measured: normalized growth

Cn1c([N+](=O)[O-])cnc1COC(N)=O
inactive: locus YAL013W, strain DEP1, stronger effect = lower value 1.01 | locus YAL021C, strain ccr4, stronger effect = lower value 1.01 | locus YAL026C, strain drs2, stronger effect = lower value 1.02 | locus YAL030W, strain snc1, stronger effect = lower value 1 | locus YBL061C, strain skt5, stronger effect = lower value 1.01 | locus YBR009C, strain hhf1, stronger effect = lower value 0.978 | locus YBR021W, strain FUR4, stronger effect = lower value 1.02 | locus YBR023C, strain chs3, stronger effect = lower value 1.01 | locus YBR171W, strain sec66, stronger effect = lower value 1.01 | locus YBR229C, strain ROT2, stronger effect = lower value 1.01 | locus YBR231C, strain swc5, stronger effect = lower value 0.992 | locus YBR279W, strain paf1, stronger effect = lower value 1 | locus YCL011C, strain gbp2, stronger effect = lower value 1.01 | locus YCL016C, strain dcc1, stronger effect = lower value 1.01 | locus YCL029C, strain bik1, stronger effect = lower value 0.993 | locus YCL069W, strain vba3, stronger effect = lower value 0.987 | locus YCR088W, strain abp1, stronger effect = lower value 1.01 | locus YDL005C, strain med2, stronger effect = lower value 1.01 | locus YDL035C, strain GPR1, stronger effect = lower value 1.02 | locus YDL040C, strain nat1, stronger effect = lower value 0.997 | locus YDL074C, strain BRE1, stronger effect = lower value 1.02 | locus YDL101C, strain DUN1, stronger effect = lower value 1.02 | locus YDL134C, strain PPH21, stronger effect = lower value 1 | locus YDL185W, strain tfp1, stronger effect = lower value 0.978 | locus YDL192W, strain arf1, stronger effect = lower value 0.984 | locus YDR001C, strain nth1, stronger effect = lower value 1 | locus YDR069C, strain doa4, stronger effect = lower value 0.984 | locus YDR101C, strain arx1, stronger effect = lower value 0.986 | locus YDR137W, strain rgp1, stronger effect = lower value 1.04 | locus YDR150W, strain NUM1, stronger effect = lower value 1 | locus YDR159W, strain sac3, stronger effect = lower value 0.983 | locus YDR162C, strain NBP2, stronger effect = lower value 1.01 | locus YDR195W, strain ref2 1.01 | locus YDR297W, strain sur2, stronger effect = lower value 1.02 | locus YDR318W, strain mcm21, stronger effect = lower value 0.985 | locus YDR334W, strain swr1, stronger effect = lower value 1 | locus YDR335W, strain msn5, stronger effect = lower value 1.01 | locus YDR388W, stronger effect = lower value 0.992 | locus YDR392W, strain spt3, stronger effect = lower value 1.04 | locus YDR502C, strain sam2, stronger effect = lower value 0.989 | locus YEL003W, strain gim4, stronger effect = lower value 0.999 | locus YEL037C, strain rad23, stronger effect = lower value 0.998 | locus YEL061C, strain CIN8 (second series), stronger effect = lower value 1 | locus YEL061C, strain CIN8, stronger effect = lower value 1.01 | locus YER015W, strain faa2, stronger effect = lower value 1.01 | locus YER016W, strain bim1, stronger effect = lower value 1.02 | locus YER110C, stronger effect = lower value 0.988 | locus YER111C, strain swi4, stronger effect = lower value 0.998 | locus YER155C, strain BEM2 (second series), stronger effect = lower value 1.02 | locus YER155C, strain BEM2, stronger effect = lower value 1 | locus YER167W, strain BCK2, stronger effect = lower value 1.01 | locus YFR010W, strain ubp6, stronger effect = lower value 0.983 | locus YGL078C, strain dbp3, stronger effect = lower value 0.987 | locus YGL086W, strain mad1, stronger effect = lower value 0.998 | locus YGL167C, strain pmr1, stronger effect = lower value 1 | locus YGL173C, strain kem1, stronger effect = lower value 1 | locus YGL227W, strain vid30, stronger effect = lower value 1.01 | locus YGL240W, strain doc1, stronger effect = lower value 1 | locus YGL248W, strain PDE1, stronger effect = lower value 1.01 | locus YGL253W, strain hxk2, stronger effect = lower value 1.01 | locus YGR078C, strain PAC10, stronger effect = lower value 1.01 | locus YGR135W, strain pre9, stronger effect = lower value 0.983 | locus YGR252W, strain gcn5, stronger effect = lower value 0.981 | locus YHR013C, strain ard1, stronger effect = lower value 1.04 | locus YHR027C, strain rpn1, stronger effect = lower value 1.02 | locus YHR030C, strain SLT2, stronger effect = lower value 1.01 | locus YHR079C, strain IRE1 (second series), stronger effect = lower value 0.991 | locus YHR079C, strain IRE1, stronger effect = lower value 1 | locus YHR094C, strain hxt1, stronger effect = lower value 0.986 | locus YHR129C, strain ARP1, stronger effect = lower value 1 | locus YHR142W, strain chs7, stronger effect = lower value 1.01 | locus YHR200W, strain rpn10, stronger effect = lower value 0.986 | locus YIL066C, strain RNR3, stronger effect = lower value 1.02 | locus YIL073C, strain SPO22, stronger effect = lower value 1.03 | locus YIL125W, strain kgd1, stronger effect = lower value 0.987 | locus YIR030C, strain dcg1, stronger effect = lower value 0.994 | locus YJL092W, strain hpr5, stronger effect = lower value 1.01 | locus YJL095W, strain BCK1 (second series), stronger effect = lower value 1.01 | locus YJL095W, strain BCK1, stronger effect = lower value 1.02 | locus YJL115W, strain asf1, stronger effect = lower value 0.999 | locus YJL129C, strain trk1, stronger effect = lower value 1.02 | locus YJL134W, strain LCB3, stronger effect = lower value 1 | locus YJL154C, strain vps35, stronger effect = lower value 1.01 | locus YJL164C, strain tpk1, stronger effect = lower value 0.993 | locus YJL166W, strain qcr8, stronger effect = lower value 0.988 | locus YJL168C, strain set2, stronger effect = lower value 0.986 | locus YJL187C, strain SWE1 (second series), stronger effect = lower value 1.02 | locus YJR043C, strain POL32, stronger effect = lower value 1.02 | locus YJR066W, strain TOR1, stronger effect = lower value 0.954
